Bioassay records: PubChem, National Center for Advancing Translational Sciences (NCATS)
PLK1 PBD inh: blocks phosphopeptide binding to human PLK1 polo-box domain. P53350. hit rate 2.8% among 360,000. Potency, µM, without a hit: max response, negative = inhibition, most hits filed as inhibitors. Plk1 PBD binding of FITC phosphopeptide, fluorescence polarization; also: series mostly up to about 57 µM; % is scaled to controls: 0 for no effect and ±100 for the full control effect; nearly all actives have a fitted effect of over 65% in size
JMJD2A Tudor inh: inhibitors of human JMJD2A Tudor domain | AlphaScreen JMJD2A-Tudor / H3K4me3 peptide binding | Potency, µM (highest dose often 114 µM), inactives show at the top dose activity change, negative = inhibition, most hits filed as inhibitors | hit rate 4.4% among 390,000 | O75164; also: % is scaled to controls: 0 for no effect and ±100 for the full control effect; nearly all actives have a fitted effect of over 50% in size
Target sequence (O75164 whole entry, looked up, the tested form may be a part): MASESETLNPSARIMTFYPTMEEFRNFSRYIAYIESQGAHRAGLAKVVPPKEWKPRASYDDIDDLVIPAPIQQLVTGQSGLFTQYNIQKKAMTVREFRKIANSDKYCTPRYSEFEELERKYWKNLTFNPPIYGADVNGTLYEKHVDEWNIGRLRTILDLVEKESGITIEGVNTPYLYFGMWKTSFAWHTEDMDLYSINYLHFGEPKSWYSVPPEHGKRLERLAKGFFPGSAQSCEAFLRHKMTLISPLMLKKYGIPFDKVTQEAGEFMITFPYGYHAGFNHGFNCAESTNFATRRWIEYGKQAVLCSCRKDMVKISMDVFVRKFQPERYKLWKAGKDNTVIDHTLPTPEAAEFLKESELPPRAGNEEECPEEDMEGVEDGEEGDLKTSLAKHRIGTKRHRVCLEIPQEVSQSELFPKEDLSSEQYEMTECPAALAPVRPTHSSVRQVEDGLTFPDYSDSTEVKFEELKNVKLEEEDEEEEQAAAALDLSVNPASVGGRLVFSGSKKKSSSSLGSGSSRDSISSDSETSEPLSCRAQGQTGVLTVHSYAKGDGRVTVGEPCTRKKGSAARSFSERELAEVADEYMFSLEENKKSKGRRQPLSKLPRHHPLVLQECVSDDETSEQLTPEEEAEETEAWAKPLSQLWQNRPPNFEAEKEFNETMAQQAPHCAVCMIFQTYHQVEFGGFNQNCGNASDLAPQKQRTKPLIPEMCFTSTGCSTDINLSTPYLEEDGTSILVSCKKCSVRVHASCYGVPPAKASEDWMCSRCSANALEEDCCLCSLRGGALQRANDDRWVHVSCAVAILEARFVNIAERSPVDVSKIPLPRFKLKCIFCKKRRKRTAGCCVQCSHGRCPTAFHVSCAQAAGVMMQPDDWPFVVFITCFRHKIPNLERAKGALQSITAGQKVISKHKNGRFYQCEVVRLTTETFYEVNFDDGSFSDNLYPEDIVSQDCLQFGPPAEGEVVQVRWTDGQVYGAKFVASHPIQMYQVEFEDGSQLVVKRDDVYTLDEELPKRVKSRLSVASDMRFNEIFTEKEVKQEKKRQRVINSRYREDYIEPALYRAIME
Sfp PPTase inh: inhibitors of Bacillus subtilis Sfp phosphopantetheinyl transferase; Potency, µM, inactives show largest response in the series, negative = inhibition, hits mostly inhibitors; hit rate 3.5% among 310,000; Biochemical Sfp PPTase activity, qHTS;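 also: the enzyme is Sfp with the accession as filed and its product quenches rhodamine fluorescence; 0% = enzyme reaction without inhibitor and -100% = no enzyme wells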
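After 15 min at room temperature with compound, 15 nM Sfp received 5 uM rhodamine-CoA plus 12.5 uM BHQ-2-ybbR (50 mM Hepes pH 7.6, 10 mM MgCl2). Rate came from the fluorescence difference over 30 min, ex 525/em 598 nm.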
BAZ2B inh: blocks human BAZ2B. Potency, µM (highest dose often 114 µM), for the others: at the highest dose activity change, negative = inhibition, usual class: inhibitors. Q9UIF8. AlphaScreen BAZ2B-H3K14Ac peptide displacement. hit rate 4.4% among 360,000. AID 504333; also: % is scaled to controls: 0 for no effect and ±100 for the full control effect; nearly all actives have a fitted effect of over 60% in size
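Protein-peptide AlphaScreen: BAZ2B 50 nM, b-H3K14Ac 50 nM, 1x PBS pH 7.4 + 0.01% Tween-20. Preincubation 30 min RT; cpd 30 min RT (top 110 uM); beads 20 min RT, light-protected.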
G9a block: blocks human histone lysine methyltransferase G9a; Potency, µM (doses to about 102 µM), inactives show top-dose activity, negative = inhibition, most hits filed as inhibitors; G9a H3K9 monomethylation, AlphaScreen, 2 h; hit rate 8.8% among 350,000; AID 504332; Q96KQ7; also: % is scaled to controls: 0 for no effect and ±100 for the full control effect; nearly all actives have a fitted effect of over 75% in size
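Quantitative HTS format: methyltransferase activity on a biotin-tagged H3K9 peptide is measured by AlphaScreen, using a rabbit anti-monomethyl-H3K9 antibody with streptavidin donor and anti-IgG acceptor beads. Final levels are 20 nM enzyme, 500 nM peptide, 20 uM SAM; 2 h RT.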
HP1b chromo inh: blocks HP1-beta chromodomain binding to methylated histone tails | AlphaScreen HP1-beta / biotin-H3K9me3 peptide binding | P83916 | Potency, µM (doses to about 114 µM), without a hit: top-dose activity change, negative = inhibition, most hits filed as inhibitors | hit rate 0.56% among 390,000; also: nearly all actives have a fitted effect of over 70% in size
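Compound inhibition of the preformed complex between 50 nM HP1-beta and 50 nM biotinylated H3K9me3 peptide was read by AlphaScreen. Buffer was PBS pH 7.4 with 0.01% Tween-20. Incubations ran 30 min at room temperature, with 10 ug/mL donor/acceptor beads.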
* = called active by the depositor; u = inconclusive; x = no result shown; [ ] = remark or other dose. Rows were chosen to be rich in hits. Some 12% of all compounds tested hit in one or more screens of this group. Calls follow the shape of the dose curve; as a rule, active = well fitted curve in the direction sought with a large enough effect; inconclusive = small, poorly fitted or top-dose-only effect, or another doubt; inactive = no such curve, though single readings can be large; an effect the other way counts as inactive or inconclusive. Potency is read from the fitted curve at half-maximal effect.

SMILES	PLK1 PBD inh	JMJD2A Tudor inh	Sfp PPTase inh	BAZ2B inh	G9a block	HP1b chromo inh
Cc1cc(C)cc(NC(=O)C(=O)NCC(c2cccnc2)N2CCOCC2)c1 (stereo unspecified)	x	-17%	x	79µM*	-39%[59 µM]	20%
N#Cc1nc(-c2ccc(Cl)cc2)oc1NCc1ccco1	27µM*	-8%[11.4 µM]	11%	-31%	-8%[12.7 µM]	-31%
CCc1ccc(/C=C2/SC(=S)N(CCC(=O)Nc3ccc(C(=O)O)cc3)C2=O)cc1	x	x	-29%	u	91%	x
Oc1c(C(c2ccc(Cl)cc2)N2CCCC2)cc(Cl)c2cccnc12 (stereo unspecified)	u	28µM*	-70%	32µM*	25µM*	11%
CC(=O)c1cccc(NC2c3ncccc3C(=O)N2Cc2ccco2)c1 (stereo unspecified)	-10%	-13%	79µM*	-31%	50µM*	25%
COc1ccc(CNC(=O)CCCSc2ccccc2)cc1	1%	15%	13%	4%	49%	23%
O=S(=O)(c1ccc2oc(=S)[nH]c2c1)N1CCOCC1	2.7µM*	79µM*	x	-38%	1.3µM*	-41%
Cc1cc(C)n2nc(C(=O)NCc3ccccc3)nc2n1	-6%	4%	7%	9%	6%[12.7 µM]	22%
COc1ccc(C(C#N)=Cc2ccc(NC(C)=O)cc2)cc1	3%	3%	x	x	x	10%[57 µM]
COc1ccc(C(=O)OCC(=O)Nc2c(C)n(C)n(-c3ccccc3)c2=O)cc1	-3%	4%	x	x	x	41%
CC(=O)C1=C(O)C=C2Oc3c(C(C)=O)c(O)c(C)c(O)c3C2(C)C1=O (stereo unspecified)	x	x	9%	x	x	x
O=C1OCCC/C1=C\c1ccc2c(c1)OCO2	-5%	-15%	-10%	-38%	-13%[12.7 µM]	29%
CN1CCN(c2ccccc2NC(=O)c2ccc(-c3ccc(Br)cc3)o2)CC1	0%	-17%	-9%	u	x	11%
Cc1cccc(N2C(=O)N(Cc3ccc(C(C)(C)C)cc3)c3ccccc3S2(=O)=O)c1	x	-13%	x	-7%	12%[59 µM]	18%
COc1ccc(Br)cc1/C=N/N1CCN(Cc2ccccc2)CC1	1%	40µM*	7%	28µM*	u	u
Cc1c2cnn(CC(=O)N3CCN(c4ccccc4)CC3)c(=O)c2c(C)n1Cc1ccc(F)cc1	x	-17%	x	-5%	6%[59 µM]	-4%
O=C(Nc1ccc(F)cc1F)NC1CCN(Cc2c(F)cccc2Cl)CC1	-12%	-9%	13%	-2%	6%	23%
CCc1ccc(NC(=O)C(C)Sc2ccc(S(=O)(=O)N3CCN(C)CC3)cn2)cc1 (stereo unspecified)	3%	-20%	x	-2%	-7%[2.33 µM]	47%
NS(=O)(=O)c1ccc(NC(=O)c2c(Cl)cccc2Cl)cc1	21µM*	28µM*	4%	5%	1%[0.501 µM]	-7%
O=C(COc1ccc2ccccc2c1)Nc1ccc(Cc2ccncc2)cc1	u	79µM*	-3%	u	-10%	61%
COc1ccc(N2CCN(Cc3nnc(-c4cccc(Br)c4)o3)CC2)cc1	x	79µM*	x	45µM*	11µM*	u
O=C1c2oc3ccccc3c(=O)c2C(c2cccc(O)c2)N1CCCN1CCOCC1 (stereo unspecified)	-25%	-10%	-13%	11%	89µM*	22%
COc1ccc(C(=O)N2CCN(c3ccc([N+](=O)[O-])c(NCCc4ccc(OC)c(OC)c4)c3)CC2)cc1	6%	u	6%	-30%	-3%[59 µM]	-9%
CCc1cccc(C)c1NC(=O)CO/N=C(\N)CC(=O)NC1CCCCC1	-2%	-22%	5%	-9%	8%	38%
Fc1ccccc1NC(=S)N1CCN(c2ccccn2)CC1	3%	-16%	1%	2%	-7%[59 µM]	37%
SMILES	PLK1 PBD inh	JMJD2A Tudor inh	Sfp PPTase inh	BAZ2B inh	G9a block	HP1b chromo inh
O=C(CSc1ncccc1C(=O)O)c1ccccc1	-7%	u	u	x	u	51%
CC(C)NC(=O)N1CCCC2(CCN(C(=O)c3csnn3)CC2)C1	x	x	20%	x	2%[12.7 µM]	x
COc1ccc(-c2csc(NC(=O)CCCc3nc4ccccc4c(=O)[nH]3)n2)cc1OC	-6%	-20%	x	-3%	40µM*	-3%
CCCCOc1ccc(N2C(=O)CC(N(O)c3ccccc3)C2=O)cc1 (stereo unspecified)	-4%	-8%	12%	-5%	-4%	24%
O=c1ccc2[n+]([O-])c3ccc(O)cc3oc-2c1	-27%	-20%	u	10µM*	10µM*	u
O=C1C2C3C=CC(C3=C(c3ccccc3)c3ccccc3)C2C(=O)N1CCO (stereo unspecified)	2%	-33%	5%	-9%	-26%[59 µM]	5%
CCc1nn2c(=O)cc(COC(=O)c3cccc(NC(=O)CCc4ccccc4)c3)nc2s1	x	-4%	x	-10%	24%[59 µM]	20%
Cc1ccc(S(=O)(=O)N(CCC(=O)O)c2ccccc2)cc1	0%	-5%	-9%	-6%	56µM*	30%
COc1ccc(CCc2cc(OC)cc(=O)o2)cc1	-6%	-7%	-5%	-18%	33%[12.7 µM]	34%
CCC(C)N(C(=O)CSc1ccc(NC(C)=O)cc1)C1CCS(=O)(=O)C1 (stereo unspecified)	30µM*	-12%	3%	6%	u	45%
Cc1ccccc1C(=O)NCC(=O)NCC1(N2CCOCC2)CCCCC1	1%	-12%	x	13%	-22%	28%
CCN(CCO)c1nc(SC)nc2c1sc1nc(-c3ccco3)c3c(c12)CCC3	u	-10%	u	50µM*	u	6%
CC(=O)Oc1cc(C(F)(F)F)ccc1C(=O)O	x	x	19%	x	-38%[5.15 µM]	x
CCc1nnc(NC(=O)c2nc(S(=O)(=O)Cc3cccc(C)c3)ncc2Cl)s1	27µM*	2.8µM*	56µM*	u	45µM*	-15%[57 µM]
Nc1ncnc2oc(-c3ccoc3)c(-c3ccco3)c12	x	50µM*	x	x	x	56µM*
N#Cc1cc2cc3c(cc2nc1SCC(=O)N1CCCC1)OCCO3	-13%	-12%	-3%	-2%	28µM*	18%
CCN(CC)c1ccc(/C=C(\C#N)c2nc(-c3cccs3)c(NC(C)=O)s2)cc1	x	x	u	20µM*	10µM*	x
CC(=NCCN1CCNCC1)C1=C(O)CC(C)(C)CC1=O	-18%	-22%	-5%	-1%	-38%	53%
COc1ccc(N2CCN(C(=O)c3cc(S(=O)(=O)N4CCCCCC4)ccc3OC)CC2)cc1	-1%	u	x	u	50µM*	u
COCCn1nnnc1C(c1cccs1)N1CCN(c2cc(C)ccc2C)CC1 (stereo unspecified)	-29%	79µM*	-15%	-37%	-44%[12.7 µM]	-16%
